# Assay results reported in PubChem BioAssay AID1051 (The Scripps Research Institute Molecular Screening Center, 2008).
# About 340 (0.34%) of roughly 99,000 compounds were called active. This is one part of a sample in which actives are shown more often than they occur. A number with no mark means an inactive call. No stated cut-off is given here; in the data, active means TR-FRET ratio above about 2300; inactive means the rest.
# Test: TR-FRET detection interference compounds, primary screen, artefact control for PPARgamma SRC-1 recruitment agonists, biochemical, TR-FRET emission ratio (AID 1051)
# Details: TR-FRET detection artefact counter-screen, at 8 µM, hits give high values
row,SMILES,TR-FRET ratio
1,COc1ccc(OCCCC(=O)Nc2nnc(C3CCCO3)s2)cc1 (centres undefined),1980
2,O=C(Nc1ccncc1)c1cc(-c2ccccn2)nc2ccc(Br)cc12,1860
3,CSc1nc2ccccc2c(=O)n1Cc1ccc(F)cc1,1720
4,CCCCOc1ccc(C(=O)NCC(=O)OCC(=O)N2CCN(S(=O)(=O)c3ccc(C)cc3C)CC2)cc1,1610
5,Cc1ccc(CN2CCN(/N=C/c3cccnc3)CC2)c(C)c1,1720
6,O=C(CCC1CCCN(C(=O)Cc2ccc(F)cc2)C1)N1CCN(c2ccccn2)CC1 (centres undefined),1640
7,NC(=O)COC(=O)c1cc(S(=O)(=O)N2CCN(c3ccccc3)CC2)ccc1Cl,1880
8,COCCNC(=O)C(OC(=O)c1cccs1)c1ccc(F)cc1 (centres undefined),1860
9,O=C(NCc1cccs1)c1cc(-c2ccccn2)nc2ccc(Br)cc12,2520 (active)
10,O=C(CCN1C(=O)c2ccccc2C1=O)NNC(=O)c1ccc(Cl)cc1Cl,2130
11,CS/C(=C\[N+](=O)[O-])Nc1ccc(C)cc1,1980
12,Cc1nc2ccc(NC(=S)N3CCC(C)CC3)cc2nc1C,1940
13,O=c1c2ccccc2c(-c2ccccc2)nn1Cc1ccccc1,1740
14,CCN(C(=O)COc1cccnc1[N+](=O)[O-])C1CCS(=O)(=O)C1 (centres undefined),1750
15,CCc1[nH]nc(C(=O)N2CCCC(CNS(=O)(=O)c3cccs3)C2)c1C (centres undefined),1580
16,O=C(CC1C(=O)NCCN1Cc1ccc(-c2ccccc2)cc1)NCC1CCOCC1 (centres undefined),1730
17,Cc1ccc(S(=O)(=O)NCCC(=O)Nc2ccc(C)c(Cl)c2)cc1C,1870
18,Cn1cc(CCC(=O)N2CCCC(C(=O)c3ccc(C(C)(C)C)cc3)C2)cn1 (centres undefined),2020
19,CC(OC(=O)CNS(=O)(=O)/C=C/c1ccccc1)C(=O)Nc1ccc(S(=O)(=O)N2CCCC2)cc1 (centres undefined),1670
20,CCc1nnc(NC(=O)/C=C/c2ccc(C)o2)s1,1650
21,Cc1cccc(OCc2ccc(C(=O)Nc3ccc(F)cc3)cc2)c1,1720
22,COc1ccc(Cc2nnc(NC(=O)Cc3cccs3)s2)cc1,1780
23,Cc1ccc(Sc2ccncc2S(N)(=O)=O)cc1,1560
24,CCOC(=O)NC(=O)C(=CNc1cccc(OC)c1)C(=O)NC(=O)OCC,1950
25,C/C(N)=C(/C#N)C(=O)COC(=O)c1cc(-c2ccccc2)nc2ccc(Br)cc12,1910

row,SMILES,TR-FRET ratio
1,CN1CCN(C(=O)N2c3ccccc3CCc3ccccc32)CC1,1720
2,C=CCO/N=C/C1=C(O)C(C(=O)OC)C(C)(C)CC1=O (centres undefined),1870
3,CCc1ccccc1N1C(=O)C2C3CC(=O)C(c4ccccc43)C2C1=O (centres undefined),1650
4,Cc1ccccc1-c1n[nH]c(=S)n1/N=C/c1ccc(-c2ccccc2Br)o1,2950 (active)
5,COc1cccc(-n2nc(C(=O)N3CCN(Cc4ccccc4)CC3)c3ccccc3c2=O)c1,1300
6,Cn1c(=O)cc(SCC(=O)N2CCCC2)c2cc(Cl)ccc21,3640 (active)
7,Cc1noc(C)c1COc1cccc(C(=O)Nc2cccnc2)c1,1740
8,O=[N+]([O-])c1cc(S(=O)(=O)N2CCCC2)ccc1NN=C1CCCC1,1910
9,O=C(COC(=O)/C=C/c1cccc(Cl)c1)NCCc1ccccc1,1750
10,Cc1ccc2nc(-c3cccc(Br)c3)cc(C(=O)Nn3cnnc3)c2c1,1660
11,O=C(C1CC1)N1N=C2CCCCC2C1(O)C(F)(F)F (centres undefined),1750
12,COc1ccnc(Oc2ccccc2)n1,1760
13,Cc1cc(CNCc2c(C(=O)N(C)Cc3ccccc3)nc3ccccn23)nn1C,1760
14,CCN(CCn1cccn1)C(=O)CC1C(=O)NCCN1Cc1cccc(OC)c1OC (centres undefined),1620
15,CCOC(=O)Cc1csc(SCc2cc(=O)oc3cc(O)ccc23)n1,1620
16,CN(C(=O)CSc1nncc2ccccc12)C1CCCCC1,1810
17,O=C(NCc1ccccn1)c1cc(Br)ccc1Cl,1780
18,Cc1ccc(OC(=O)CCC(=O)Nc2ccc(Br)cc2)cc1,1980
19,CSc1ccc(CN2C(=O)NC3(CCCCCC3)C2=O)cc1,1630
20,O=C(CCc1ccc(S(=O)(=O)N2CCOCC2)cc1)NN=C1CCCCCCC1,1980
21,Cc1ccc(NC(=S)N(CCN2CCCCC2)Cc2ccco2)cc1C,1560
22,CC(=O)NC1=NN(C(C)=O)C(C)(c2ccc(C)cc2)S1 (centres undefined),1950
23,COc1cc(NS(=O)(=O)c2ccc(NC(=O)c3ccc(S(=O)(=O)N4CCCCC4)cc3)cc2)ncn1,1650
24,Cc1cc(C)cc(C(=O)N(CCc2ccccc2)C2=CC3CCC(C2)N3C)c1 (centres undefined),1720
